This note sets out measurements from PubChem BioAssay (EPA / NIEHS).

Structures are written as SMILES. Active and inactive are the calls of the source. How the source made its calls: active means hit-call score of the fitted dose curve at least 0.9, where 1 is the maximum; inconclusive means response in the unintended direction; inactive means score below 0.9.

The nature of the test: LTEA_HepaRG_LDH_cytotoxicity: Cytotoxicity Assessment in the Life Technologies and Expression Analysis (LTEA) Assay (AID 2283563). The procedure:
LTEA_HepaRG is a cell based, multiplexed-readout assay that uses HepaRG, a human liver cell line, with measurements taken at 48 hours after chemical dosing on a 96-well plate.LTEA_HepaRG_LDH_cytotoxicity is one of 102 assay component(s) measured in the LTEA HepaRG cell culture assay. It is a marker of cell viability / cytotoxicity.Data from the assay component LTEA_HepaRG_LDH_cytotoxicity was analyzed into 1 endpoint. This assay endpoint, LTEA_HepaRG_LDH_cytotoxicity, was analyzed in the positive fitting direction relative to DMSO as the negative control and baseline of activity. Using a type of inducible reporter, measures of mRNA induction for loss-of-signal activity can be used to understand cell death. To generalize the intended target to other relatable targets, this assay endpoint is annotated to the cell cycle intended target family, where the subfamily is proliferation.
A total of 1060 chemcials from the ToxCast library were tested in eight-point concentration-response experiments. Cell culture and cytotoxicity assays were conducted at Thermo Fisher Scientific's Custom Services facility (Madison, WI). A single lot of human HepaRG cells (Thermo Fisher Scientific, Frederick, MD) was used for the cell culture experiments. 96-well format collagen type I coated plates of human HepaRG cells were prepared using established methods. Briefly, cryopreserved HepaRG cells were thawed, plated at a density of approximately 100,000 cells/well in HepaRG Thaw, Plate, and General Purpose media (HPRG770, Thermo Fisher Scientific), and incubated for 48 hours. 0.5% DMSO was selected as vehicle control to balance the requisite need of DMSO in HepaRG cultures to maintain differentiation (for example, baseline metabolism, proportions of hepatocytes vs. cholangiocytes), while enabling further hepatic receptor pathway activation (for example, PXR and CAR) in response to chemical exposure. 48 hours after plating, the culture medium was replaced with HepaRG Serum-Free Incudtion Media. Cells were exposed to each test chemical in duplicate and maintained in CO2 incubators for another 48 hours. Chemical plates were thawed to room temperature and 200x concentrations of treatment groups were prepared. 8-point conentration-reponse curves were made with the highest exposure at 100 uM, followed by half-log dilutions, all in 0.5% DMSO. Each test plate contained variouse controls, induction positive controls (1mM phenobarbital), cytotoxicity positive controls ([…] aflatoxin B1), vehicle controls (0.5% DMSO), and total lysis controls (0.5% DMSO). Cell morphology images were taken using an Essen IncuCyte FLR automated microscope, with six 96-well plates imaged in about 24 minutes. Images were captured and exported and JPEG files. Spent culture media was transfered to black-well plates for the LDH assay, and remaining media was sorted at -80 C for later use. Cells were treated with RLT buffer and frozen until shipped for gene expression analysis. Total RNA was isolated from the cell suspension in 75 uL of Buffer RLT (Qiagen, Germantown, MD 20874) by Quintiles/Expression Analysis (Durham, NC) using a custom isolation procedure. Total RNA from each plate well was transferred to a preamplification plate. Fluidigm's 96.96 Dynamic ArrayTM (Fluidigm, Amsterdam, the Netherlands) technology was used for gene expression analyses by quantitative reverse transcription polymerase chain reaction (qRT-PCR, performed by Quintiles/Expression Analysis, Durham, NC)89. Standard TaqManTM Assays (Applied Biosystems/ThermoFisher Scientific, Foster City, CA) were used to assess the expression of 93 genes selected based on their selectivity and sensitivity to important hepatic receptors known to be modulated by environmental chemicals; importance in human hepatocyte functionality; and hepatotoxicity. […]
As to `O=C(N[C@H]1CN2CCC1CC2)c1ccc2c(c1)OCCO2`, the compound was classed as inactive.

In the case of `Cc1cc(C)cc(C)c1`, the result was inactive. With `Clc1cccc(Cl)c1Cl`, the compound was called inactive. `CC(C)(C)c1ccccc1O`: the result was inactive. For the compound `OCCN(CCO)CCO`, the result was inactive. Consider `N#Cc1cccnc1`, for which the call was inactive. For `Clc1cccc(Cl)c1`, the call was inactive. Same read-out and setting: under `COc1ccccc1N` stands “inactive”.

As for `O=C(O)C1(c2ccc3c(c2)OC[C@H](Cc2ccc(-c4ccccc4)cc2)[C@H]3O)CCCC1`, the AC50 is 77.6 µM (active). Regarding `CN(C)C(=S)S`, the compound was called inactive. Take `CCCCCCCCCCCCc1cccc(S(=O)(=O)O)c1`: the compound was called inactive. Consider `Oc1cc(Cl)c(Cl)cc1Cl`, for which the AC50 is 84.8 µM (active).
